Assay results reported in PubChem BioAssay.
Active and inactive are the calls of the source.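 How the source made its calls, unless noted: active means inhibition above 20% together with a positive visual image hit; inconclusive means visual image hit but inhibition not above 20%; inactive means no visual image hit.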

Experiments:
[1] = inhibitors of TNFa-induced NFkB p65 translocation, primary screen, imaging, HUVEC, MLSMR starter and 10KST1 sets (AID 438); details: HUVEC TNFa-induced p65 nuclear translocation; cell count: measured here: nuclei count (cytotoxicity indicator), at 2.08 µM; inhibition: at 2 µM, stronger effect = higher value, 0% TNFa-plus-vehicle, 100% no-TNFa wells;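 further: compound added about 3h40 before a 20 min TNFalpha stimulation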;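 on inhibition: signal is the nuclear over cytoplasmic p65 intensity ratio per well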
[2] = reduction of polyQ htt aggregates in cells – imaging, exon1htt(103Q)mCFP cells, high-content imaging, primary screen (AID 483;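 active means visual image review flags a hit and inhibition of aggregation exceeds 20%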;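 further: compound exposure lasted 3 days before fixation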;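 on nuclei count: percent of the per-plate median nuclei count of sample wells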); details: exon1htt(103Q)mCFP cell line, aggregate imaging, at 2 µM; inhibition of aggregation: stronger effect = higher value; nuclei count: measured here: cell count, toxicity
[3] = endothelial E-selectin expression blockers – imaging, HUVEC, immunofluorescence, MLSMR starter and 10KST1 sets, primary screen (AID 487;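 active means visually confirmed hit in the image check and inhibition above 20%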;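 on inhibition: signal is fraction of cell area covered by stained E-selectin grains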;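 on nuclei count: 100% = median nuclei count of all wells on the same plate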); details: HUVEC TNFalpha-induced E-selectin immunofluorescence imaging, at 2 µM; inhibition: stronger effect = higher value; nuclei count: measured here: cell number, toxicity
[4] = target: Voltage-gated potassium channel subunit beta-2 (Rattus norvegicus) (UniProt P62483); assay: inhibitors of rat Kvbeta2 reductase activity – biochemical, NADPH fluorescence, primary screen (AID 622;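 active means fluorescence slope higher than the sample average by over 3 SD, cut at about -0.22 in these data, passing the limit was not always enough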;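 further: slope of raw intensity against log time taken from 70 to 1610 s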); details: recombinant KvBeta, 4-cyanobenzaldehyde reduction, at 10 µM, stronger effect = higher value
Voltage-gated potassium channel subunit beta-2 (Rattus norvegicus), sequence (P62483 whole entry, looked up): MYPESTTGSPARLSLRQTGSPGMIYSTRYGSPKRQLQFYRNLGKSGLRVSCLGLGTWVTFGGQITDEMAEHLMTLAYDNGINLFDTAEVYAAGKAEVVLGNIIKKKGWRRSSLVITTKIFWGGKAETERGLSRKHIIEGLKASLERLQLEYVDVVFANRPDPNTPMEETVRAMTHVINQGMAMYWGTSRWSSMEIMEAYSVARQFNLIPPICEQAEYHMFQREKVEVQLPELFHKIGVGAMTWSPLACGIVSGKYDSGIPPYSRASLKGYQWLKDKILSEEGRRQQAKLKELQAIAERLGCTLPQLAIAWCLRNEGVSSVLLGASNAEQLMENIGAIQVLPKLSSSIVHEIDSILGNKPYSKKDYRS

[5] = target: Voltage-gated potassium channel subunit beta-2 (Rattus norvegicus) (UniProt P62483); assay: enhancers of rat Kvbeta2 NADPH turnover – biochemical, NADPH fluorescence, primary screen (AID 623;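 active means NADPH fluorescence slope more negative than the mean of all samples by about 3 SD, 99.7% confidence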;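 further: fluorescence intensity change per second fitted from 20 to 320 s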); details: Recombinant KvBeta, NADPH fluorescence decrease slope, 10 min; at 10 µM; stronger effect = lower value
[6] = target: Alpha-2C adrenergic receptor (Homo sapiens) (UniProt P18825); assay: compounds altering alpha2C-coupled GIRK flux – cell-based, HEK293 alpha2C/GIRK1/2, thallium flux, primary screen (AID 624;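 active means fluorescence slope after compound addition differing from the mean of all screened samples at 99.7% confidence, in either direction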;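 further: slope of fluorescence ratio to pre-addition baseline per second over 15 to 24 s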); details: thallium flux BTC fluorescence, at 10 µM, actives lie on both sides
Alpha-2C adrenergic receptor (Homo sapiens), sequence (P18825 whole entry, looked up): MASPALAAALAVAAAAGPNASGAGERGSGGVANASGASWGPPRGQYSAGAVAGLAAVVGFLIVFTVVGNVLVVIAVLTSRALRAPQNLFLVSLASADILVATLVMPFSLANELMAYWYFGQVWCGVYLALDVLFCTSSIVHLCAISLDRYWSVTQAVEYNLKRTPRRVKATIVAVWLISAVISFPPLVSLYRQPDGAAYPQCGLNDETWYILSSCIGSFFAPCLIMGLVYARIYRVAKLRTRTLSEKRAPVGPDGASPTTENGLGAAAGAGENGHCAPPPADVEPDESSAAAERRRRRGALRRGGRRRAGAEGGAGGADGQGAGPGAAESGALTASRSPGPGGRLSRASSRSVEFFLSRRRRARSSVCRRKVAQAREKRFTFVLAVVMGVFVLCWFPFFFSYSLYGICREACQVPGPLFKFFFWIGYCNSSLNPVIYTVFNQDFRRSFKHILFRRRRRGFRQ

[7] = blockers of RIG-like receptor reporter activation – cell-based, Sendai virus stimulus, luciferase, 10K MLSCN set, TLR/RLR signaling modifier project, primary screen (AID 602276;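 active means inhibition at or above 50% at 10 µM; inactive means inhibition below 50%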;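 further: firefly luciferase from ISG56 promoter only with Renilla not read in this screen; 0% = Sendai virus plus DMSO and 100% = medium plus DMSO without virus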); details: HEK293 RL24 IRF3 luciferase reporter, at 10 µM, stronger effect = higher value
[8] = TLR3 IRF3 reporter activation blockers – cell-based, poly I:C stimulus, luciferase, 10K MLSCN set, primary screen (AID 602277;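 active means inhibition of the reporter signal at or above 50%; inactive means inhibition below 50%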); details: HEK293-TLR3 RL24 IRF3 luciferase reporter, at 10 µM, stronger effect = higher value

SMILES | cell count [1] | inhibition [1] | inhibition of aggregation [2] | nuclei count [2] [%] | inhibition [3] | nuclei count [3] [%] | fluorescence slope [4] | NADPH fluorescence slope [5] | slope [6] | inhibition [7] | inhibition [8]
COc1ccccc1N1CCN(C(CNS(=O)(=O)c2cc(F)ccc2F)c2cccnc2)CC1 (stereo not drawn) | 557 | 7.2% (inactive) | -5.9% (inactive) | 96.7 | -5% (inactive) | 108 | -0.359 (inactive) | -5.8e-05 (inactive) | 0.00529 (inactive) | 9.38% (inactive) | 22.5% (inactive)
Cc1ccc(N(Cc2ccco2)C(=O)c2cccc(S(=O)(=O)N(C)C)c2)cc1 | 357 | 2.1% (inactive) | 25.6% (inactive) | 103 | 66% (inactive) | 97.5 | -0.393 (inactive) | -4.3e-06 (inactive) | 0.0037 (inactive) | 0.154% (inactive) | 14.9% (inactive)
COc1ccc(NC(=O)CSc2nc3c(c(=O)n2-c2ccc(F)cc2)SCC3)c(OC)c1 | 339 | 0.6% (inactive) | -14.2% (inactive) | 109 | -407% (inactive) | 114 | -0.474 (inactive) | -1.7e-05 (inactive) | 0.00491 (inactive) | 19.4% (inactive) | 26.7% (inactive)
O=c1[nH]c(Nc2ccccc2)cc2ccccc12 | 526 | -14.6% (inactive) | -7.1% (inactive) | 101 | -33.7% (inactive) | 96.7 | -0.132 (inactive) | 1.3e-05 (inactive) | 0.00342 (inactive) | 7.19% (inactive) | 7.53% (inactive)
COCc1cc(C)nc(Nc2ccc(C)cc2C)c1C#N | 635 | -12.3% (inactive) | -34.1% (inactive) | 113 | 24.1% (inactive) | 120 | -0.461 (inactive) | 5.1e-08 (inactive) | 0.00615 (inactive) | -5.46% (inactive) | 12.7% (inactive)
CCSc1ccccc1C(=O)NCc1ccc(S(N)(=O)=O)cc1 | 327 | 1.1% (inactive) | -5.9% (inactive) | 104 | -78.4% (inactive) | 120 | -0.435 (inactive) | -4.5e-05 (inactive) | 0.00523 (inactive) | 18.1% (inactive) | 16.5% (inactive)
CCCNC(=O)Nc1ccccc1C(=O)Nc1ccc(OC)cc1 | 351 | 8.1% (inactive) | -15.5% (inactive) | 104 | 25.8% (inactive) | 108 | -0.445 (inactive) | -1.6e-06 (inactive) | 0.00585 (inactive) | -1.84% (inactive) | 30.5% (inactive)
CC1CCCCC1NC(=O)Cn1ncc2ccccc21 (stereo not drawn) | 827 | -6.9% (inactive) | 10.9% (inactive) | 94 | -81.1% (inactive) | 123 | -0.555 (inactive) | -4.8e-05 (inactive) | 0.00699 (inactive) | 11.9% (inactive) | 34.8% (inactive)
O=c1c2nnn(Cc3ccc(Cl)cc3)c2ncn1Cc1ccc(F)cc1 | 608 | -7.9% (inactive) | -10.3% (inactive) | 130 | -19.2% (inactive) | 111 | -0.539 (inactive) | -6.1e-05 (inactive) | 0.00552 (inactive) | 13.6% (inactive) | 20.6% (inactive)
CCOc1cc(C2/C(=C(/O)c3ccc(OC(C)C)cc3)C(=O)C(=O)N2CCCOC)ccc1O (stereo not drawn) | 714 | -7.5% (inactive) | -20.2% (inactive) | 111 | -120% (inactive) | 111 | -0.513 (inactive) | 2e-05 (inactive) | 0.00381 (inactive) | 12.7% (inactive) | 14.8% (inactive)
O=C(CC(CC(=O)c1ccccc1)C(=O)O)c1ccccc1 | 393 | 8.7% (inactive) | -4.6% (inactive) | 91.9 | -52.5% (inactive) | 109 | -0.525 (inactive) | -3.8e-05 (inactive) | 0.0059 (inactive) | -0.637% (inactive) | -0.177% (inactive)
CC1CCC(NC(=O)C2CCN(c3cnccn3)CC2)CC1 (stereo not drawn) | 579 | -52% (inactive) | -0.6% (inactive) | 102 | -108% (inactive) | 116 | -0.575 (inactive) | -6.7e-05 (inactive) | 0.00693 (inactive) | -0.638% (inactive) | -2.17% (inactive)
O=C(Cn1c(NCCO)nc2ccccc21)c1ccccc1 | 513 | 4.9% (inactive) | 18.2% (inactive) | 106 | -58.5% (inactive) | 115 | -0.58 (inactive) | -1.8e-05 (inactive) | 0.00599 (inactive) | 9.81% (inactive) | 29.4% (inactive)
CCOC(=O)NC(=O)CSc1nnnn1-c1ccc(Cl)cc1 | 394 | 10% (inactive) | 2.2% (inactive) | 83.5 | -90.3% (inactive) | 110 | -0.297 (inactive) | 4.2e-05 (inactive) | 0.00637 (inactive) | 4.73% (inactive) | 15.2% (inactive)
COc1ccccc1N1CCN(C(=O)CSc2nc3ncnc(N)c3[nH]2)CC1 | 467 | -8.8% (inactive) | -0.2% (inactive) | 110 | -144% (inactive) | 162 | -0.52 (inactive) | 7.1e-06 (inactive) | 0.00625 (inactive) | 16% (inactive) | 23.6% (inactive)
CO/C([O-])=N/c1c[n+](-c2ccc(C)cc2)no1 | 711 | -18.1% (inactive) | -9.2% (inactive) | 104 | -3.6% (inactive) | 113 | -0.471 (inactive) | -4.7e-05 (inactive) | 0.00685 (inactive) | -8.44% (inactive) | -40% (inactive)
CC(CC(=O)NCc1ccccc1)C1CCCO1 (stereo not drawn) | 439 | -2% (inactive) | 20.9% (inactive) | 92.2 | -112% (inactive) | 114 | -0.463 (inactive) | -3.8e-06 (inactive) | 0.0065 (inactive) | -2.84% (inactive) | -9.76% (inactive)
COc1cccc(C2=NOC(C(=O)Nc3cc(C)nn3-c3ccccc3)C2)c1OC (stereo not drawn) | 570 | -6.2% (inactive) | -1.5% (inactive) | 105 | -19.4% (inactive) | 107 | -0.586 (inactive) | -5.4e-05 (inactive) | 0.00584 (inactive) | 16.2% (inactive) | 23.8% (inactive)
O=C(Cc1cccs1)Nc1ccccc1NC(=O)Cc1cccs1 | 323 | -1.4% (inactive) | 16.2% (inactive) | 82.6 | 7.1% (inactive) | 88.2 | -0.366 (inactive) | -7.6e-05 (inactive) | 0.00795 (inactive) | 9.79% (inactive) | 34.9% (inactive)
O=C(NCC1CCCO1)c1ccc(N2CCCCC2)nc1 (stereo not drawn) | 684 | -11.2% (inactive) | 1.5% (inactive) | 99.7 | -30.2% (inactive) | 107 | -0.314 (inactive) | 2.7e-06 (inactive) | 0.00663 (inactive) | -7.44% (inactive) | -103% (inactive)
CCCC(=O)n1nc(-c2ccc(OC)cc2)nc1N | 239 | -3.7% (inactive) | 17.1% (inactive) | 80 | -20.1% (inactive) | 77 | -0.483 (inactive) | -4.3e-05 (inactive) | 0.00574 (inactive) | 12.9% (inactive) | 14.6% (inactive)
COc1ccc(C(=O)c2coc3ccc(O)c(CN4CCCCC4)c23)cc1 | 828 | -6.8% (inactive) | -9.1% (inactive) | 108 | -25.2% (inactive) | 112 | -0.597 (inactive) | -1.2e-05 (inactive) | 0.00458 (inactive) | -9.24% (inactive) | -15.8% (inactive)
COCCn1c(CN2CCN(c3ccccc3F)CC2)nc2c1c(=O)n(C)c(=O)n2C | 609 | -5.2% (inactive) | 0.1% (inactive) | 92.3 | 2.6% (inactive) | 90.2 | -0.61 (inactive) | -2.3e-05 (inactive) | 0.00711 (inactive) | -11.5% (inactive) | -9.11% (inactive)
CCCOc1ccccc1NC(=O)c1ccc(N)cc1 | 428 | 7% (inactive) | 6.7% (inactive) | 106 | -137% (inactive) | 114 | -0.396 (inactive) | -4.2e-05 (inactive) | 0.00363 (inactive) | 11.3% (inactive) | 18.2% (inactive)
COc1ccccc1-c1nc(SCc2ccccn2)n[nH]1 | 509 | 8.9% (inactive) | 2.6% (inactive) | 99.6 | 32.9% (inactive) | 96.4 | -0.605 (inactive) | -2.8e-05 (inactive) | 0.0058 (inactive) | -21% (inactive) | -28.9% (inactive)
Cc1ccc(OCc2nnc(SCC(=O)Nc3ccc4c(c3)OCO4)n2C)cc1 | 325 | -6.5% (inactive) | 7.6% (inactive) | 77.3 | -59.2% (inactive) | 103 | -0.409 (inactive) | -5.7e-05 (inactive) | 0.00504 (inactive) | 17.9% (inactive) | 12.7% (inactive)
CC(C)OC(=O)C1C2C=CC3(CN(Cc4cccs4)C(=O)C13)O2 (stereo not drawn) | 469 | 5% (inactive) | 0.9% (inactive) | 83.9 | -92.4% (inactive) | 111 | -0.533 (inactive) | -1.6e-05 (inactive) | 0.005 (inactive) | 20.6% (inactive) | 32.2% (inactive)
CSc1nc(N2CCOCC2)c2ccccc2n1 | 730 | -29.3% (inactive) | 13.4% (inactive) | 80.7 | -56.6% (inactive) | 114 | -0.601 (inactive) | -3.9e-05 (inactive) | 0.00469 (inactive) | 6.41% (inactive) | -10.5% (inactive)
